HP1b chromo inh: inhibitors of HP1-beta chromodomain binding to methylated histone tails; P83916; AlphaScreen HP1-beta / biotin-H3K9me3 peptide binding; Potency, µM (top dose mostly 114 µM), for inactives: at the top dose activity change, negative = inhibition, most hits filed as inhibitors; 390,000 tested, 0.56% active; note: nearly all actives have a fitted effect of over 70% in size
Target sequence (P83916 whole entry, looked up): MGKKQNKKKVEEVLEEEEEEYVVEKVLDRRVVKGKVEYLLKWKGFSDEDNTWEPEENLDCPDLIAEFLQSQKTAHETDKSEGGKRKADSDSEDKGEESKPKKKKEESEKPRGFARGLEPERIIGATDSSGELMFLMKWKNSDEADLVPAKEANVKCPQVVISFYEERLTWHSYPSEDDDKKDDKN
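HP1-beta protein (50 nM final) preincubated 30 min at room temperature with biotinylated H3(1-18)K9me3 peptide (50 nM) in PBS pH 7.4, 0.01% Tween-20, then compound added for 30 min. AlphaScreen streptavidin donor/nickel chelate acceptor beads (10 ug/mL final), 30 min dark, luminescence read.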
JMJD2A Tudor: inhibitors of human JMJD2A Tudor domain; O75164; AlphaScreen JMJD2A-Tudor / H3K4me3 peptide binding; Potency, µM (series often up to 114 µM), inactives show at the top dose activity change, negative = inhibition, usual class: inhibitors; 390,000 tested, 4.4% active; AID 504339; note: % is set by controls: 0 for no effect and ±100 for the full control effect; nearly all actives have a fitted effect of over 50% in size
BAZ2B inh: BAZ2B (human) inhibition; AlphaScreen BAZ2B-H3K14Ac peptide displacement; Potency, µM (titrated, usually from 114 µM), without a hit: at the highest dose activity change, negative = inhibition, hits mostly inhibitors; 360,000 tested, 4.4% active; AID 504333; note: % is set by controls: 0 for no effect and ±100 for the full control effect; nearly all actives have a fitted effect of over 60% in size
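Complex of BAZ2B and biotin-H3K14Ac (50 nM apiece) forms over 30 min at RT, then faces library compounds up to 110 uM for another 30 min; AlphaScreen beads added, 20 min dark incubation, luminescence read.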
G9a block: G9a (human) methyltransferase inhibition; AID 504332; 350,000 tested, 8.8% active; Q96KQ7; Potency, µM (series often up to 102 µM), for inactives: at the top dose activity, negative = inhibition, actives largely listed as inhibitors; G9a H3K9 monomethylation, AlphaScreen, 2 h; note: % is set by controls: 0 for no effect and ±100 for the full control effect; nearly all actives have a fitted effect of over 75% in size
Target sequence (Q96KQ7 913-1193 limits assumed): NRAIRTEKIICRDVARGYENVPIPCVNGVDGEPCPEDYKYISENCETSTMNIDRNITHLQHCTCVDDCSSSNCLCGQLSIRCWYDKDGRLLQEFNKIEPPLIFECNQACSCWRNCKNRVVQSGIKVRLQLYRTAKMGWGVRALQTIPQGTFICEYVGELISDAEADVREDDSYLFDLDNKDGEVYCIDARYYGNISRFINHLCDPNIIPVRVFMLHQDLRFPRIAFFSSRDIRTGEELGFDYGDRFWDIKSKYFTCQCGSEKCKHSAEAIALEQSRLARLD
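Enzyme 20 nM + cpd, 15 min RT; add b-H3K9 pep 500 nM / SAM 20 uM; 2 h RT; anti-H3K9me1 Ab 0.5 ug/mL + SA donor / anti-rabbit acceptor beads 20 ug/mL each, 10 min; AlphaScreen read.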
L3MBTL1 inh: L3MBTL1 (human) inhibition; AlphaScreen L3MBTL1–H3K9me1 peptide binding; 230,000 tested, 0.66% active; Potency, µM (series often up to 57.1 µM), inactives show at the top dose activity, negative = inhibition, most hits filed as inhibitors; AID 485360; note: % is set by controls: 0 for no effect and ±100 for the full control effect; nearly all actives have a fitted effect of over 60% in size
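AlphaScreen proximity signal between nickel-chelate acceptor and streptavidin donor beads (final 10 ug/mL) reports binding of 50 nM L3MBTL1 to 75 nM biotin-H3 K9me1 peptide; complex incubated with compounds 30 min at room temperature; cefsulodin titration as control.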
* = called active by the depositor; ? = inconclusive; / = not tested or not shown; ! = a repeat was not active; [ ] = dose if it differs, or a comment. Hits are enriched below; roughly 11% of the tested compounds scored in any of these assays. Calls come from the whole dose curve; as a rule, active = well fitted inhibition curve with a large enough effect; inconclusive = small, poorly fitted or top-dose-only effect; inactive = no such curve, though single readings can be large or run the other way. Potency is the fitted concentration of half-maximal effect.

SMILES | HP1b chromo inh | JMJD2A Tudor | BAZ2B inh | G9a block | L3MBTL1 inh
CCOC(=O)n1c(=O)oc2ccc(Cl)cc21 | 27.1% | 28.2µM* | 4.8% | 20µM* | -3.5%
COc1ccc(Nc2c(-c3ccco3)nc3ccc(C)cn23)cc1 | 27.9% | 0.4% | -33.8% | -13.2%[59 µM] | /
Cc1cccc(CNC(=O)CCCN2C(=O)c3cccnc3Oc3ccccc32)c1 | 26.1% | -1.3% | -0.7% | -2.4%[59 µM] | /
Cc1cc(C)cc(C(=O)NC(CC(N)=O)c2ccc(N3CCN(c4ccccn4)CC3)c([N+](=O)[O-])c2)c1 (stereo not given) | 48.5% | -11.9% | -2.2% | 79.4µM* | -2.5%
COC(=O)c1ccc(COc2ccccc2/C=N/Nc2cccc(C(=O)O)c2)cc1 | 33.0% | -9.6% | -37.4% | 25.1µM* | -13.8%
N#Cc1nc(-c2ccco2)oc1N1CCc2ccccc2C1 | ? | ? | 25.1µM* | ? | /
CC(=O)N1c2c(cc(Br)cc2S(=O)(=O)N2CCN(c3ccccn3)CC2)CC1C (stereo not given) | 4.2% | -18.6% | -36.1% | ? | /
CSC1=NC(C)(C)C=C(/C=C/c2ccc(Cl)cc2)N1 | ? | ? | ? | 28.2µM* | -11.3%
COc1ccc(C(=O)C2CCCN(Cc3c(F)ccc(F)c3F)C2)c(OC)c1 (stereo not given) | 36.0% | -5.5% | 4.8% | -4.1% | 0.0%
COc1cc(CN2CCc3ccc(NC(=O)CCc4ccccc4OC)cc3C2)ccc1O | 17.1% | ? | -30.3% | 44.7µM* | /
CCOc1ccc(CNC(=O)c2ccc(NC(=O)N3CCSc4ncccc43)cc2)cc1OC | 33.6% | -0.7% | -18.0% | -9.2%[59 µM] | /
Fc1ccccc1-n1cn[nH]c1=S | 30.1% | 28.2µM* | -10.0% | 10µM* | 3.2%
Cc1ccccc1N(CC(=O)N/N=C/c1ccc(N(C)C)cc1)C(=O)c1ccccc1 | ? | 20µM* | 56.2µM* | ? | /
Cc1ccc(NC(=O)c2ccc(NC(=O)C3CCCC3)cc2)c(C)c1 | 50.2% | -8.2% | / | / | /
CC(=O)Nc1ccc(-c2csc(NC(=O)CC(NC(C)=O)c3ccccc3)n2)cc1 (stereo not given) | -17.8% | -13.0% | -3.2% | 44.7µM* | /
O=[N+]([O-])c1ccccc1/C=N/Nc1nc(N2CCCC2)nc(N2CCCC2)n1 | 6.6% | -33.3% | -38.1% | -26.2% | 3.9%
Cn1c(N)c(NC(=S)NC2CCCCC2)c(=O)n(C)c1=O | 12.3%[57 µM] | -6.2% | / | / | /
COC(=O)c1ccc(CC(=O)c2ccc(O)cc2O)o1 | 12.8% | -32.3% | 63.1µM* | 22.4µM* | -23.7%
Cc1c(Br)cc(C(=O)O)c(C)c1C | 53.0% | 0.9% | 2.2% | 23.5%[59 µM] | /
Cc1ccc2nc(/C(C#N)=C\c3ccc(N4CCCCC4)c([N+](=O)[O-])c3)[nH]c2c1 | ? | 5.62µM* | 44.7µM* | 14.1µM* | /
O=C(/C=C/c1ccco1)N(Cc1ccc(F)cc1)C1CCS(=O)(=O)C1 (stereo not given) | 11.8% | -18.2% | -5.6% | / | 4.3%
C=C1CCN(C(CC(C)C)C(=O)Nc2ccc(OC)cc2)S(=O)(=O)c2ccccc21 (stereo not given) | 24.6% | -14.5% | / | / | /
O=S(=O)(/N=C(/Nc1ccc(F)cc1F)c1ccccc1)c1ccc(Br)cc1 | / | / | -6.6% | 10.9%[59 µM] | 0.0%
CN(C)NC(=S)Nc1cccc(C(F)(F)F)c1 | 27.6% | 6.8% | 0.5% | / | 6.6%
CCC(Oc1ccccc1)C(=O)Nc1cc(-c2cccc(C)c2)nn1-c1ccccc1 (stereo not given) | 52.8%[57 µM] | 14.3% | 18.1% | 9.7%[59 µM] | /
SMILES | HP1b chromo inh | JMJD2A Tudor | BAZ2B inh | G9a block | L3MBTL1 inh
CC(=NNC(=S)Nc1ccc(C)cc1)c1ccccn1 | ? | 79.4µM* | / | / | /
CCOc1ccccc1NC(=O)CSc1nnc(CNC(=O)c2cccs2)o1 | 53.2% | -6.0% | -5.4% | -10.4%[0.501 µM] | /
O=C(Nc1cccc(-c2nn3c(=O)cc(N4CCNCC4)nc3s2)c1)c1ccncc1 | / | -27.2% | / | / | /
CC(=NNC(=S)N(Cc1ccccn1)Cc1ccccn1)c1cnccn1 | ? | 17.8µM* | / | / | /
CCCc1nc2nc(C)c(NS(=O)(=O)c3ccc([N+](=O)[O-])cc3)c(=O)n2[nH]1 | 52.5% | -4.9% | 5.8% | 79.4µM* | /
O=C(CN1C(=O)/C(=C/c2ccccc2Cl)SC1=S)NC1C=CS(=O)(=O)C1 (stereo not given) | 26.3% | -11.7% | -32.1% | -0.6% | /
COc1ccc(CCNC(=O)CN(C2CCCCC2)S(C)(=O)=O)cc1OC | 19.3% | -30.4% | 45.5% | 31.6µM* | -4.0%
COc1ccc(CN2CCN(Cc3cccc(Oc4ccccc4)c3)CC2)c(OC)c1OC | 25.1µM* | 3.98µM* | 20µM* | 44.7µM* | /
CCOc1ccc(/C=N/NC(=O)c2ccoc2C)cc1OC | -8.5% | -18.7% | 0.9% | 1.4% | /
CCOc1ccc(C(=O)Nc2cccc(-c3ccc(N4CCOCC4)nn3)c2)cc1OCC | 4.0% | -11.6% | -4.9% | 44.7µM* | 4.7%
O=C(COc1ccc([N+](=O)[O-])cc1)N1CCC(c2nc3ccccc3s2)CC1 | 6.6% | -24.8% | -29.8% | ? | /
Cc1cc(C)n(CC(=O)N/N=C/c2cc([N+](=O)[O-])ccc2O)n1 | 31.9% | ? | 39.8µM* | -14.4% | ?
CCN1CCN(Cc2c(C(=O)N/N=C(\C)c3ccc(Cl)c(Cl)c3)nnn2-c2nonc2N)CC1 | / | / | -34.5% | 44.7µM* | /
O=C(NC(=S)N1CCCc2ccccc21)c1ccccc1 | -11.4% | ? | ? | 29.4%[0.501 µM] | -5.5%
CC1=NN(c2ccccc2)C(=O)/C1=C/C=C/C=C/N(C)C | ? | ? | 12.6µM* | 17.8µM* | /
COc1ccc(S(=O)(=O)N(CCc2ccccc2)CC(=O)Nc2cccc(OC)c2)cc1 | 64.1% | -4.2% | 31.5% | 41.2%[59 µM] | /
Cn1c(=O)cc(SCC(=O)NCCC2=CCCCC2)c2ccc(Cl)cc21 | 17.2% | -10.6% | -1.1% | 6.8%[59 µM] | 2.1%
O=C(O)c1cccc(NC(=O)c2ccc(COc3ccc(Cl)cc3)cc2)c1 | 11.1% | -24.3% | -21.4% | -32.5% | 0.7%
COc1ccc(Cl)cc1Nc1ccc2cc(S(=O)(=O)N3CCCCC3)ccc2n1 | 68.4% | 45.8% | 9.4% | 5.01µM* | /
CCCN(CCC)CC(O)CN(c1cc([N+](=O)[O-])ccc1OC)S(=O)(=O)c1ccccc1 (stereo not given) | 20.8% | -25.5% | -35.9% | 56.2µM* | -6.0%
COc1ccc(C2=NC3(CCCCCC3)N(CC(=O)Nc3cccc(Cl)c3)C2=O)cc1 | 35.9% | -12.8% | -1.0% | -29.5%[59 µM] | /
C=CCn1c(NCc2ccco2)nc2ccccc21 | 38.2% | -4.3% | -30.4% | -3.8%[59 µM] | 2.5%
CC1CC(C)(C)NC(=S)N1CCC(=O)NCCc1ccc(Cl)cc1 (stereo not given) | 13.0% | -15.3% | -4.4% | 50.1µM* | 21.1%
Cn1c(=O)n(C)c2cc(NS(=O)(=O)c3ccc(Br)cc3)c(NCc3ccccc3)cc21 | -1.3% | ? | -28.1% | ? | /
Cc1cccc(N2C(=O)C=CC2=O)c1 | ? | 20µM* | / | / | /
COCCN(C(=O)CSc1nc2ccccc2c(=O)n1CC(C)C)c1c(N)n(Cc2ccccc2)c(=O)[nH]c1=O | 36.3% | -11.7% | -11.0% | ? | /
C/C(=N\NC1=N[C@H]2CS(=O)(=O)C[C@H]2S1)c1ccccc1 | 12.4% | ? | ? | 50.1µM* | /
CC(=O)c1ccc(NC(=O)Cn2c(-n3nc(C)cc3C)nc(C)c(C)c2=O)cc1 | 39.7% | -17.9% | -5.7% | 3.98µM* | /
CCOc1ccccc1NC(=O)c1c(NCc2ccc(C)o2)sc2c1CCC(C)C2 (stereo not given) | 37.0% | -7.1% | 2.1% | -45.2%[59 µM] | /

Compound activity deposited in PubChem by National Center for Advancing Translational Sciences (NCATS).
